Source: PubChem BioAssay (NCI)
This is part of a sample that, as a whole, favours compounds with a hit. Of some 83,000 tested, about 20% had one in any assay.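 Values shown are percent growth following 48 h exposure of cells in 96-well plates to a single concentration of compound; below 10 was considered active.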 The source made the active and inactive calls.

Tests used:
Assay in all cases: NCI-60 one-dose screen, 48 h (100 = growth as untreated, 0 = no growth, -100 = all killed)
NCI-H23 lung = conditions: 10 µM unless noted
NCI-H226 lung = conditions: 10 µM unless noted
NCI-H322M lung = conditions: 10 µM unless noted
HOP-62 NSCLC = conditions: 10 µM unless noted
HOP-92 NSCLC = conditions: 10 µM
NCI-H522 lung = conditions: 10 µM
A549/ATCC NSCLC = conditions: 10 µM unless noted
786-0 renal = conditions: 10 µM unless noted
COLO 205 colon = conditions: 10 µM unless noted
DU-145 prostate = conditions: 10 µM unless noted
K-562 leukemia = conditions: 10 µM unless noted
MALME-3M melanoma = conditions: 10 µM unless noted
MDA-MB-231 breast = conditions: 10 µM unless noted
RXF 393 renal = conditions: 10 µM unless noted
SF-268 CNS = conditions: 10 µM unless noted
SF-295 CNS = conditions: 10 µM unless noted
SF-539 CNS = conditions: 10 µM unless noted
UACC-257 melanoma = conditions: 10 µM unless noted
M14 melanoma = conditions: 10 µM unless noted
NCI-H460 lung = conditions: 10 µM unless noted

Measured: growth

CC(=O)CCS(=O)c1ccccc1 (stereo not given)
inactive: NCI-H23 lung 98.1% | NCI-H226 lung 107% | NCI-H322M lung 93.7% | HOP-62 NSCLC 105% | HOP-92 NSCLC 92.8% | NCI-H522 lung 82.7% | A549/ATCC NSCLC 96.1% | 786-0 renal 105% | COLO 205 colon 124% | DU-145 prostate 103% | K-562 leukemia 98.9% | MALME-3M melanoma 97.2% | MDA-MB-231 breast 106% | RXF 393 renal 99.7% | SF-268 CNS 94.9% | SF-295 CNS 97.6% | SF-539 CNS 113% | UACC-257 melanoma 99.5% | M14 melanoma 105%

Cc1ccc(C(=O)C(Br)C(Br)c2ccccc2)cc1 (stereo not given)
inactive: NCI-H23 lung 114% | NCI-H226 lung 92.8% | NCI-H322M lung 95% | HOP-62 NSCLC 115% | NCI-H460 lung 101% | 786-0 renal 99.4% | COLO 205 colon 52.8% | DU-145 prostate 85.9% | K-562 leukemia 50.9% | MALME-3M melanoma 88.3% | MDA-MB-231 breast 99.9% | RXF 393 renal 79.3% | SF-268 CNS 95.7% | SF-295 CNS 97.9% | SF-539 CNS 100% | M14 melanoma 101%

COc1cc(OC)c(/C=C/c2ccc3ccccc3[n+]2C)c(OC)c1
active: NCI-H23 lung 1.71% | NCI-H460 lung 1.55% | COLO 205 colon -51.5% | K-562 leukemia 9.98% | MALME-3M melanoma 3.03% | SF-295 CNS -32.7% | SF-539 CNS -23.7%
inactive: NCI-H226 lung 26.2% | NCI-H322M lung 17.7% | HOP-62 NSCLC 28.4% | 786-0 renal 18.5% | DU-145 prostate 22.3% | MDA-MB-231 breast 28.2% | RXF 393 renal 34.5% | SF-268 CNS 18% | M14 melanoma 15.9%

CCCCCCCCCCCCCCCCCC(=O)Nc1ccc(O)cc1
active: SF-539 CNS -16%
inactive: NCI-H23 lung 98.7% | NCI-H226 lung 102% | NCI-H322M lung 97% | HOP-62 NSCLC 91.4% | NCI-H460 lung 100% | 786-0 renal 79% | COLO 205 colon 93% | DU-145 prostate 103% | K-562 leukemia 96.6% | MALME-3M melanoma 94.1% | MDA-MB-231 breast 86.3% | RXF 393 renal 99.6% | SF-268 CNS 84.2% | SF-295 CNS 106% | M14 melanoma 103%

O=C(CN1CCN(c2cccc(Cl)c2)CC1)N1CCN(c2nnc(-c3ccc(Cl)cc3)c(-c3ccc(Cl)cc3)n2)CC1
inactive: NCI-H23 lung 87.7% | NCI-H226 lung 76.7% | NCI-H322M lung 77.8% | HOP-62 NSCLC 116% | NCI-H460 lung 76.5% | 786-0 renal 91.2% | COLO 205 colon 82.8% | DU-145 prostate 94.8% | K-562 leukemia 38.8% | MALME-3M melanoma 105% | MDA-MB-231 breast 86.8% | SF-268 CNS 89.8% | SF-295 CNS 84.3% | SF-539 CNS 74.4% | M14 melanoma 106%

CCCCN(CCCC)CCCNc1c2c(nc3ccc(Cl)cc13)CCCC2
active: 786-0 renal -69.6%
inactive: NCI-H23 lung 82% | NCI-H226 lung 100% | NCI-H322M lung 95.4% | HOP-62 NSCLC 86.6% | HOP-92 NSCLC 73.5% | NCI-H522 lung 80.1% | A549/ATCC NSCLC 94.6% | COLO 205 colon 77.4% | DU-145 prostate 107% | K-562 leukemia 72.8% | MALME-3M melanoma 126% | MDA-MB-231 breast 70.5% | RXF 393 renal 109% | SF-268 CNS 92.3% | SF-295 CNS 90.1% | SF-539 CNS 100% | UACC-257 melanoma 105% | M14 melanoma 98%

CC(C)CSc1nc(-c2ccc(F)cc2)c(C#N)c(N2CCCCC2)n1
inactive: NCI-H23 lung 83.7% | NCI-H226 lung 90.5% | NCI-H322M lung 94% | HOP-62 NSCLC 110% | HOP-92 NSCLC 97.5% | NCI-H522 lung 82.6% | A549/ATCC NSCLC 86.6% | 786-0 renal 90.8% | COLO 205 colon 96.2% | DU-145 prostate 94.1% | K-562 leukemia 95.8% | MALME-3M melanoma 86.1% | MDA-MB-231 breast 101% | RXF 393 renal 87.7% | SF-268 CNS 90.9% | SF-295 CNS 92.6% | SF-539 CNS 103% | UACC-257 melanoma 100% | M14 melanoma 89.8%

CCN(CC)CCNc1ncnc2c1cnn2-c1ccc(Cl)cc1
inactive: NCI-H23 lung 76.5% | NCI-H226 lung 100% | NCI-H322M lung 92.8% | HOP-62 NSCLC 114% | NCI-H460 lung 85% | 786-0 renal 106% | COLO 205 colon 15.9% | DU-145 prostate 94.5% | K-562 leukemia 45% | MALME-3M melanoma 88.9% | MDA-MB-231 breast 61.1% | SF-268 CNS 81.7% | SF-295 CNS 85.7% | SF-539 CNS 70%

CCN(CC)CCOC(=O)c1cccnc1
inactive: NCI-H23 lung 95.8% | NCI-H226 lung 90.3% | NCI-H322M lung 100% | HOP-62 NSCLC 94.6% | NCI-H460 lung 101% | 786-0 renal 99.8% | COLO 205 colon 119% | DU-145 prostate 109% | K-562 leukemia 92.7% | MALME-3M melanoma 91.3% | MDA-MB-231 breast 105% | RXF 393 renal 103% | SF-268 CNS 102% | SF-295 CNS 101% | SF-539 CNS 102% | M14 melanoma 102%
